From PubChem BioAssay AID652115 (Broad Institute, 2013)
Where “and” joins values, the source holds several entries; their conditions need not be identical. Equal entries are not always repeated. About 3,800 (1.2%) of roughly 330,000 compounds were called active. No stated cut-off is given here; in the data, active means inhibition above about 15%; inconclusive means no clear call, values can overlap the other calls; inactive means below that. This excerpt belongs to a sample that is enriched for actives. More than one record can exist for a structure, and the calls need not agree.

biological target: NAD-dependent protein deacylase sirtuin-5, mitochondrial (Homo sapiens) (UniProt Q9NXA8); test: blockers of sirtuin-5 deacylase activity – biochemical, fluorescence imaging, single point, set 5, primary screen (AID 652115); conditions: Purified SirT5, succinyl-peptide AMC, trypsin-coupled fluorescence; at 15 µM; stronger effect = higher value
Sequence (Q9NXA8 whole entry, looked up): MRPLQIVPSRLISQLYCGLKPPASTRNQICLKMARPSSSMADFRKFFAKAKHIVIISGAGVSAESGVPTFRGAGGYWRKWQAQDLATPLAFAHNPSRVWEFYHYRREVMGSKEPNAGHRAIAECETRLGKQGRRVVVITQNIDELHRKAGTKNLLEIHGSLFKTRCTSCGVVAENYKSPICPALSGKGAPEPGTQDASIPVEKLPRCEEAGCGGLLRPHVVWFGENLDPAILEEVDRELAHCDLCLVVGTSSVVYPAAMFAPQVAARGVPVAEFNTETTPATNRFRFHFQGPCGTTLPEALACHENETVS

inhibition, inactive:
Cc1ccc(S(=O)(=O)N[C@H]2CC[C@@H](CC(=O)N3CCc4ccccc4C3)O[C@H]2CO)cc1 -2.83%
O=C(C[C@@H]1CC[C@@H]2[C@H](COC[C@H](O)CN2S(=O)(=O)c2ccccc2)O1)N[C@H]1CCN(Cc2ccccc2)C1 -3.32%
COc1ccc(NC(=O)N2C[C@H](O)COC[C@H]3O[C@@H](CC(=O)NC4Cc5ccccc5C4)CC[C@@H]32)cc1 -1.07%
CN(c1ccccc1)S(=O)(=O)c1ccc(C(=O)NCCc2ccccc2)cc1 -1.73%
Cc1ccc(SCC(=O)Nc2nncs2)cc1 -2.47%
COCC(=O)N1C[C@H]2[C@@H](c3ccccc31)[C@@H](CO)N2C(=O)NC(C)C 0.583%
CCCN1[C@H](C(=O)NC2Cc3ccccc3C2)[C@@H](CO)[C@@H]2Cn3c(cccc3=O)[C@@H]21 2.03%
COc1ccc(CN(C)C[C@H]2Oc3c(NS(=O)(=O)c4ccc(Cl)cc4)cccc3C(=O)N([C@H](C)CO)C[C@@H]2C)cc1 -1.84%
CCOC(=O)CN1C(=O)C(O)(CC(=O)c2ccccn2)c2ccccc21 (centres undefined) -3.62%
COc1ccc(OC)c(CN2CCN(C(=O)CNC(=O)c3cc(C)cc(C)c3)CC2)c1 -1.91%
C[C@@H](O)C#Cc1cnc2c(c1)C(=O)N([C@@H](C)CO)C[C@H](C)[C@H](CN(C)Cc1cncnc1)O2 8.12%
C[C@H]1CN([C@@H](C)CO)S(=O)(=O)c2ccc(C#Cc3ccccc3)cc2O[C@H]1CN(C)S(=O)(=O)c1cn(C)cn1 2.56%
Cc1cccc(CN(C)C[C@H]2OCc3cn(nn3)CCCC(=O)N([C@@H](C)CO)C[C@H]2C)c1 -2.48%
C[C@@H]1CCCCO[C@@H](CN(C)S(C)(=O)=O)[C@H](C)CN([C@@H](C)CO)C(=O)c2cc(NS(=O)(=O)c3ccc(F)cc3)ccc2O1 1.65%
O=C(C[C@H]1CC[C@@H](NC(=O)Cc2cccnc2)[C@H](CO)O1)Nc1ccc(-c2ccccc2)cc1 4.12%
O=C(C[C@@H]1CC[C@@H](NS(=O)(=O)c2ccc(F)cc2)[C@H](CO)O1)NCc1ccc(Cl)c(Cl)c1 -7.51%
CCOC(=O)[C@]12CCCC=C1N(CCC1=CCCCC1)C(=O)[C@H](CC(=O)N1CCSCC1)C2 0.458%
C=CCC[C@H](Cc1ccc(F)cc1)C(=O)OC[C@@H](NC(=O)[C@@H](CC=C)CC(=O)N[C@H](CO)Cc1ccccc1)C(C)(C)C 0.931%
Cc1ccc2nc(CN(C)C(=O)[C@@H](Cc3ccccc3)NC(=O)[C@H]3O[C@@H](n4ccc(=O)[nH]c4=O)[C@H](O)[C@@H]3O)[nH]c2c1 0.009%
O=C(C[C@@H]1C[C@@H]2c3cc(NC(=O)C4CCC4)ccc3O[C@@H]2[C@@H](CO)O1)NCc1ccccc1 5.94%
Cc1ccc(S(=O)(=O)N(C)C[C@H]2OCCCC[C@@H](C)Oc3ccc(NC(=O)Nc4ccc(F)cc4)cc3C(=O)N([C@@H](C)CO)C[C@H]2C)cc1 -2.04%
COC(=O)C(CC#Cc1ccc2c(c1)[C@]1(C(=O)N2)[C@H](c2ccc(O)cc2)N2[C@H](c3ccccc3)[C@H](c3ccccc3)OC(=O)[C@H]2[C@@H]1C(=O)NC[C@H](O)c1ccccc1)C(=O)OC 5.09%
O=C(OCC(=O)N1CCOCC1)c1ccc2ccccc2c1 -8.77%
CC=Cc1ccc2n(c1=O)C[C@@H]1[C@@H](CO)[C@H](C(=O)NC3CCCC3)[C@H]2N1C(=O)c1cnccn1 (mixture of isomers) -1.91%
CO[C@H]1CN(C)C(=O)c2cc(NS(C)(=O)=O)ccc2OC[C@@H](C)N(Cc2ccccc2)C[C@@H]1C -4.85%
COCC(=O)Nc1ccc2c(c1)OC[C@@H](C)N(C(=O)c1cnccn1)C[C@H](C)[C@H](OC)CN(C)C2=O -3.74%
CN1c2ccc(C3=CCCCC3)cc2[C@@H]2[C@@H](CCN2C(=O)Nc2cc(F)ccc2F)[C@@H]1CO 1.41%
C[C@@H]1CN([C@@H](C)CO)S(=O)(=O)c2ccc(C#CCC3CCCC3)cc2O[C@H]1CN(C)C(=O)CC1CC1 9.11%
CO[C@H]1CN(C)C(=O)c2ccc(NS(=O)(=O)c3cn(C)cn3)cc2OC[C@@H](C)N(CC2CC2)C[C@H]1C 10.4%
O=C([C@H]1[C@H](CO)[C@H]2Cn3c(ccc(C4=CCCCC4)c3=O)[C@@H]1N2)N1CCCCC1 -11.2%
CCC(=O)N1C[C@@H](C)[C@H](OC)CN(C)C(=O)c2cc(NC(=O)NC3CCCC3)ccc2OC[C@H]1C 3.98%
CC(C)c1ccc(C=NNc2ccc([N+](=O)[O-])cn2)cc1 1.24%
COc1ccccc1NC(=O)N(C)C[C@H]1Oc2cc(Br)ccc2S(=O)(=O)N([C@H](C)CO)C[C@@H]1C -3.29% and -0.792%
N#Cc1ccc(-c2ccc(C3[C@@H]4CN(S(=O)(=O)c5ccccc5F)C[C@H]3N4)cc2)cc1 (some centres undefined) -1.48% and -0.825%
COc1cccc(S(=O)(=O)N2[C@@H]3CNC[C@H]2C3c2ccc(-c3cccc(C(=O)N(C)C)c3)cc2)c1 (some centres undefined) 3.63% and 4.46%

inhibition, 1.28% (inactive) and 16.2% (active):
COc1ccccc1S(=O)(=O)N1C[C@@H]2N[C@H](C1)C2c1ccc(-c2cccc(C)c2)cc1 (some centres undefined)

inhibition, active:
C[C@H](CO)N1C[C@H](C)[C@H](CN(C)S(=O)(=O)c2ccc(F)cc2)OCCCC[C@H](C)Oc2ccc(NS(=O)(=O)c3ccc(Cl)cc3)cc2C1=O 17.6%
Cc1cc([N+](=O)[O-])ccc1NC1CCCC1 21.2%
O=C(COC(=O)c1ccc(O)cc1O)c1ccc2c(c1)OCCO2 19.1%
C/C=C/c1ccc2c(c1)O[C@H](CN(C)Cc1cccc(F)c1)[C@H](C)CN([C@H](C)CO)S2(=O)=O 18%
Cc1c(C(N)=O)sc2ncn(CCOc3ccccc3)c(=O)c12 25.5%
CC(C)OCCCNC(=S)N1CCC(C(=O)c2ccc3c(c2)OCCO3)CC1 26.6%
C[C@@H]1CCCCO[C@H](CN(C)Cc2ccc(C(F)(F)F)cc2)[C@@H](C)CN([C@@H](C)CO)C(=O)c2cc(NC(=O)c3ccncc3)ccc2O1 15.9%

inhibition, 7.01% (inactive) and 16.1% (active):
Cc1cccc(-c2ccc(C3[C@@H]4CN(C(=O)Nc5ccc(C(F)(F)F)cc5)C[C@H]3N4)cc2)c1 (some centres undefined)
